Common to all, as to experiment: protein-binding microarray (PBM); PBM: ~300 nM protein, 6 mM HEPES pH 7.8, 80 mM KCl, 0.5 mM EDTA, 0.5 mM EGTA, 6% glycerol, 35 ng/ul poly-dIdC, 1% milk, 1 h, room temperature; Ap Aiptasia and Nv Nematostella (sea anemones) / Co Capsaspora / Aq Amphimedon (sponge) / Dm Drosophila / Hu human; RHD is the Rel homology domain; high values mean tight binding
Conditions in all cases: dsDNA, one strand shown

One experiment concerns the target T1, GST-Ap-NF-kB RHD (Exaiptasia pallida (Aiptasia), UniProt A0A913YAJ5 2-422).
T1 sequence: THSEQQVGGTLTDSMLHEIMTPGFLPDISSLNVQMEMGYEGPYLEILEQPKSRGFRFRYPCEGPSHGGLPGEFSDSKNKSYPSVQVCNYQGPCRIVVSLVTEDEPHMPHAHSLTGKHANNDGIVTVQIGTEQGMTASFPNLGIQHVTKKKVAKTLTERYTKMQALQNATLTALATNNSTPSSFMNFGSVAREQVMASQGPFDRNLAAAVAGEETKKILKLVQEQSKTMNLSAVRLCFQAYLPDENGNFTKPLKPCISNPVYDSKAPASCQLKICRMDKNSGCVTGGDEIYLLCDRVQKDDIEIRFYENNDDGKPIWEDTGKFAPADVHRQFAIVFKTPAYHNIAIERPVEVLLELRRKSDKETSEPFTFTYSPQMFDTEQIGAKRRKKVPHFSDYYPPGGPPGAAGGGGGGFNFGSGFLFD

The target of experiment [1] is T2, GST-Nv-NF-kB (Cys allele) (Nematostella vectensis, UniProt E5G601 2-411).
T2 sequence: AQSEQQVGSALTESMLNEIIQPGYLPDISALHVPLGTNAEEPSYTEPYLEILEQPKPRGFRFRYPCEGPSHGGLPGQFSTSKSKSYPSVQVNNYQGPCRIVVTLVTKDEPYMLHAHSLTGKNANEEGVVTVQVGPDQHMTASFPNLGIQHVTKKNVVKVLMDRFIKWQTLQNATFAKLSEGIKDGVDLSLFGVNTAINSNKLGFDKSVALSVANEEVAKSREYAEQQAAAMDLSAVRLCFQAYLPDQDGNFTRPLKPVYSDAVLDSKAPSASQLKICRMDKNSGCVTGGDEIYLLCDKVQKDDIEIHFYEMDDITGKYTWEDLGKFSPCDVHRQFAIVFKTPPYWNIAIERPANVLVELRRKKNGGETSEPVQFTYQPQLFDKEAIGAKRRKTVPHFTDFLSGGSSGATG

Experiment [2] deals with T3, GST-Nv-NF-kB (Ser allele) (Nematostella vectensis, UniProt A7UNT2 2-411).
T3 sequence: T2 sequence with Q21R, C66S, S207N, E215Q, V217A, E225K, A268E, D399E

In another experiment the target is T4, GST-Co-NF-kB (Capsaspora owczarzaki, UniProt F1ARL5 200-546).
T4 sequence: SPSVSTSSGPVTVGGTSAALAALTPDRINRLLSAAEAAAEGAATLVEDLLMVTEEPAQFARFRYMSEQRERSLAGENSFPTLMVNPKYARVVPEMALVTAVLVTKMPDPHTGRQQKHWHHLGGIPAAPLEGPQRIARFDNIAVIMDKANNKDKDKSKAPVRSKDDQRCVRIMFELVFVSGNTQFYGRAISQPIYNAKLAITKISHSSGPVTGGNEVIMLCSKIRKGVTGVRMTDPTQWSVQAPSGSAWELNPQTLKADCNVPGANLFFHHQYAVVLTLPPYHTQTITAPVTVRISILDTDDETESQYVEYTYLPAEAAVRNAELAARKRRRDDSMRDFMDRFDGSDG

The target in the next experiment is T5, GST-Dm-Relish (Drosophila melanogaster, UniProt Q94527 99-473).
T5 sequence: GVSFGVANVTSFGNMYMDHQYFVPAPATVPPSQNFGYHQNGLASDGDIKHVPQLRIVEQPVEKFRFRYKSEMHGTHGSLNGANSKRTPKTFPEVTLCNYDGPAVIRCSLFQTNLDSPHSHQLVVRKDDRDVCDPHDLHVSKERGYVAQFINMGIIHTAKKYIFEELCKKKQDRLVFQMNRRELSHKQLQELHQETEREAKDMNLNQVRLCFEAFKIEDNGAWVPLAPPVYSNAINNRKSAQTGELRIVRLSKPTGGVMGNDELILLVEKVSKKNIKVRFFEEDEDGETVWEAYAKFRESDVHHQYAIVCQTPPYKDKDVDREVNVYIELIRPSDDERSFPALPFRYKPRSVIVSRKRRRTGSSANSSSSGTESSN

Another experiment addresses T6, GST-Aq-NF-kB (Amphimedon queenslandica, UniProt A9Y5G7 2-389).
T6 sequence: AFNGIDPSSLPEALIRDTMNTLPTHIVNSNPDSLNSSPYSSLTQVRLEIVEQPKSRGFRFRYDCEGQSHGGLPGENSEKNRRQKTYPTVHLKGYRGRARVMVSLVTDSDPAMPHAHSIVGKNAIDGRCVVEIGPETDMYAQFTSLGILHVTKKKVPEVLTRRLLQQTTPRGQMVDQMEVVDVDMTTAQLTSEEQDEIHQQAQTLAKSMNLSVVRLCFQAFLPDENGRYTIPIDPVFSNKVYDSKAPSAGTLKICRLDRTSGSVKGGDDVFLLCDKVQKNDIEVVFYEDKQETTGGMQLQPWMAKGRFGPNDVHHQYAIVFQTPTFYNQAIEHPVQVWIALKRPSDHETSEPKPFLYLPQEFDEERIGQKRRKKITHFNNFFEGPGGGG

In another experiment the target is GST-Hu-p50 (Homo sapiens, UniProt P19838 7-356).

Substitutions are numbered along the chain they refer to.

GST-Hu-p50, sequence (P19838 7-356): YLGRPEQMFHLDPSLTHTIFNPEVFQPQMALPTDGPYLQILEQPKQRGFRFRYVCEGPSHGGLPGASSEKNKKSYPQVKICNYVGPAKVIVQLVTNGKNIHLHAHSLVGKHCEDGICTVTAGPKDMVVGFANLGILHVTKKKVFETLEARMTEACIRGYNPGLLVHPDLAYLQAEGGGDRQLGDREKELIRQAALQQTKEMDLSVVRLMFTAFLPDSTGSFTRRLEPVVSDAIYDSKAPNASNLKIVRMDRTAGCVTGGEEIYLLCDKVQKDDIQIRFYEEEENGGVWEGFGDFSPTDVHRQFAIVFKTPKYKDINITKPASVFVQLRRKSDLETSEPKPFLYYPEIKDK

With “CCGATTAACATCAAGGGTTTCCCTGATGTTAATCGGGTCTTGATTCGCTTGACGCTGCTG”, the binding signal was found to be 4.12 z-score with GST-Ap-NF-kB RHD; 4.79 z-score in experiment [1]; 4.07 z-score in experiment [2]; 3.82 z-score with GST-Co-NF-kB; 7.83 z-score with GST-Dm-Relish; 5.56 z-score with GST-Aq-NF-kB. The same sequence displayed a binding signal with GST-Hu-p50 of 3.28 z-score.

For the sequence “CCGATTAACATCAACTACCCCCCTGATGTTAATCGGGTCTTGATTCGCTTGACGCTGCTG”, the binding signal in the experiment with GST-Ap-NF-kB RHD was 4.79 z-score; in experiment [1] it was 2.46 z-score; in experiment [2] it was 3.11 z-score; with GST-Co-NF-kB, 4.43 z-score; in the experiment with GST-Dm-Relish it was 3.4 z-score; with GST-Aq-NF-kB, 3.98 z-score. Also, in the experiment with GST-Hu-p50, the binding signal stood at 3.1 z-score.

On to “CCGATTAACATCAAAAATCCACCTGATGTTAATCGGGTCTTGATTCGCTTGACGCTGCTG”, for which the binding signal with GST-Ap-NF-kB RHD was 2.25 z-score; in experiment [1], 2.65 z-score; in experiment [2] it was 3.34 z-score; with GST-Co-NF-kB, 1.26 z-score; with GST-Dm-Relish, 4.27 z-score; with GST-Aq-NF-kB it was 3.29 z-score. In the experiment with GST-Hu-p50, this sequence had a binding signal of 4.62 z-score.

As to “CCGATTAACATCAAAATTTTCCCTGATGTTAATCGGGTCTTGATTCGCTTGACGCTGCTG”, the binding signal in the experiment with GST-Ap-NF-kB RHD was found to be 5.5 z-score; in experiment [1] it was 8.54 z-score; in experiment [2], 10.1 z-score; with GST-Co-NF-kB, 6.32 z-score; with GST-Dm-Relish, 5.19 z-score; in the experiment with GST-Aq-NF-kB, 7.04 z-score. Moreover, the binding signal with GST-Hu-p50 was found to be 5.99 z-score.

Consider “CCGATTAACATCAGGGGATTACATGATGTTAATCGGGTCTTGATTCGCTTGACGCTGCTG”, for which the binding signal is 6.52 z-score in the experiment with GST-Ap-NF-kB RHD; 6.73 z-score in experiment [1]; 8.01 z-score in experiment [2]; 3.12 z-score in the experiment with GST-Co-NF-kB; 8 z-score in the experiment with GST-Dm-Relish; 5.64 z-score with GST-Aq-NF-kB. The same sequence returned a binding signal with GST-Hu-p50 of 5.79 z-score.

Consider “CCGATTAACATCAAGCAATCCCCTGATGTTAATCGGGTCTTGATTCGCTTGACGCTGCTG”, for which the binding signal in the experiment with GST-Ap-NF-kB RHD was 6.44 z-score; in experiment [1] it was 6.39 z-score; in experiment [2], 6.94 z-score; in the experiment with GST-Co-NF-kB it was 2.5 z-score; with GST-Dm-Relish, 5.11 z-score; with GST-Aq-NF-kB, 4.53 z-score. For the same sequence, the binding signal with GST-Hu-p50 came out at 5.37 z-score.

“CCGATTAACATCACGGGGATTCCTGATGTTAATCGGGTCTTGATTCGCTTGACGCTGCTG”: the binding signal with GST-Ap-NF-kB RHD stood at 9.77 z-score; in experiment [1] it was 9.58 z-score; in experiment [2], 8.87 z-score; with GST-Co-NF-kB, 4.28 z-score; with GST-Dm-Relish it was 10.6 z-score; with GST-Aq-NF-kB, 7.41 z-score. Also, in the experiment with GST-Hu-p50, the binding signal was 6.46 z-score.

As for “CCGATTAACATCAGGGGGTTGGATGATGTTAATCGGGTCTTGATTCGCTTGACGCTGCTG”, the binding signal is 4.25 z-score with GST-Ap-NF-kB RHD; 3.25 z-score in experiment [1]; 4.6 z-score in experiment [2]; 2.05 z-score in the experiment with GST-Co-NF-kB; 4.45 z-score with GST-Dm-Relish; 3.38 z-score in the experiment with GST-Aq-NF-kB. The sequence further displayed a binding signal with GST-Hu-p50 of 4.51 z-score.

As to “CCGATTAACATCAAAATCCCCCATGATGTTAATCGGGTCTTGATTCGCTTGACGCTGCTG”, the binding signal is 9.1 z-score in the experiment with GST-Ap-NF-kB RHD; 9.28 z-score in experiment [1]; 10.2 z-score in experiment [2]; 6.67 z-score with GST-Co-NF-kB; 8.88 z-score with GST-Dm-Relish; 7.37 z-score with GST-Aq-NF-kB. Further, the binding signal with GST-Hu-p50 is 7.45 z-score.

Take “CCGATTAACATCAGGGTTTTACCTGATGTTAATCGGGTCTTGATTCGCTTGACGCTGCTG”: the binding signal with GST-Ap-NF-kB RHD is 2.62 z-score; in experiment [1], 3.71 z-score; in experiment [2], 4.37 z-score; with GST-Co-NF-kB, 2.01 z-score; in the experiment with GST-Dm-Relish, 6.46 z-score; in the experiment with GST-Aq-NF-kB, 6.12 z-score. The same sequence came in with a binding signal with GST-Hu-p50 of 3.39 z-score.

Source of the values: PMC5700166.
